Measured values reported in PubChem BioAssay AID504832 (National Center for Advancing Translational Sciences (NCATS), 2011).
About 18,000 (5.8%) of roughly 310,000 compounds were called active. Entries that show only a call come without a potency. Not shown: some 22% with an inconclusive outcome. This is one part of a sample in which actives are shown more often than they occur. Calls come from the whole dose curve; as a rule, active = well fitted inhibition curve with a large enough effect; inconclusive = small, poorly fitted or top-dose-only effect, or another doubt; inactive = no such curve, though single readings can be large or run the other way.
Potency is the fitted concentration of half-maximal effect.

Test: Primary qHTS for delayed death inhibitors of the malarial parasite plastid, 48 hour incubation
Conditions: P. falciparum luciferase growth in erythrocytes; series mostly up to 28.7 µM
Outline: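 Luminescence readout; reporter = integrated firefly luciferase in P. falciparum. RBC culture at 2% hematocrit, 0.1% parasitemia final, 37 C/5% CO2; decreased signal taken as growth inhibition.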
In the case of `N=c1oc2ccccc2cc1C(=O)NCc1ccccc1`, the Potency is reported as “inactive”.
For `COc1ccc(CNC(=O)C(=O)NCC2OCCN2C(=O)c2ccc(OC)cc2)cc1` (centres undefined), the Potency was “inactive”.
With `Nc1nc(Nc2ccccc2)nc(NCCO)c1[N+](=O)[O-]` the Potency was “inactive”.
For `COc1ccc(NC(=O)CCn2ccnc2)c(OC)c1`, the Potency was “inactive”.
In the case of `Cc1cnc(CN(C)C(=O)C2CCC(=O)N(CCc3cccc(F)c3)C2)[nH]1` (centres undefined), the Potency is reported as “inactive”.
For `COc1ccc(S(=O)(=O)N2CCC(C(=O)N3CCc4ccccc4C3)CC2)cc1OC`, the Potency was “inactive”.
In the case of `Cc1csc(NC(=O)CSc2nc(=O)n(CCCN(C)C)c3c2CCC3)n1`, the Potency is reported as “inactive”.
For `Cc1cc(Cl)ccc1OCCCC(=O)Nc1cccc(-n2cnnn2)c1`, the Potency was “inactive”.
For `CC(C)C(c1nnnn1C1CCCCC1)N1CCN(C(=O)c2ccco2)CC1` (centres undefined), the Potency was “inactive”.
For `Cc1ccc(Cn2c(C)nc3c(c2=O)c2nc4ccccc4nc2n3Cc2ccco2)cc1`, the Potency was 5.86 µM (active).
In the case of `OC(CN=c1sc2ccccc2n1CC(O)COc1ccccc1)COc1ccccc1` (centres undefined), the Potency is reported as 13.1 µM (active).
For `COc1ccccc1CN(C)C(=O)c1cc2ccccc2o1`, the Potency was “inactive”.
With `Cn1c(CNC(=O)c2ccco2)nnc1SCC(=O)N1CCN(c2ccccc2)CC1` the Potency was “inactive”.
For `CC1=NN(Cc2ccccc2)C(=O)/C1=C/c1ccc(N(C)C)cc1`, the Potency was “inactive”.
In the case of `N#Cc1cccc(CSc2ncnc(N)n2)c1`, the Potency is reported as “inactive”.
With `Cc1ccc(S(=O)(=O)N(C)CC(=O)OCC(=O)Nc2ccccc2)cc1` the Potency was “inactive”.
In the case of `COCCNc1ccc(-c2n[nH]c(=O)c3ccccc23)cc1[N+](=O)[O-]`, the Potency is reported as 4.65 µM (active).
In the case of `Cc1c(NC(=O)c2c([N+](=O)[O-])cnn2C)c(=O)n(-c2ccccc2)n1C`, the Potency is reported as “inactive”.
With `COC(=O)c1ccc(S(=O)(=O)N2CCc3ccccc3C2)cc1` the Potency was “inactive”.
In the case of `O=C(NCCc1ccccc1Cl)C1CCC(=O)N(CCCc2ccccc2)C1` (centres undefined), the Potency is reported as “inactive”.
In the case of `Cc1cc(-c2nnc(SCC(=O)Nc3ccc(S(N)(=O)=O)cc3)n2N)n[nH]1`, the Potency is reported as “inactive”.
With `COc1ccccc1N1CCC(N2CCN(CC(C)(C)C)C(CCO)C2)CC1` (centres undefined) the Potency was “inactive”.
For `Cc1cccc(-n2c(C)cc(/C=N/NC(N)=S)c2C)c1`, the Potency was “inactive”.
In the case of `CC(=O)C1=C(C)NC2=C(C(=O)CC(C)(C)C2)C1C` (centres undefined), the Potency is reported as “inactive”.
For `COc1cccc(CN2CCN(Cc3ccc4cccc(F)c4n3)CC2CCO)c1` (centres undefined), the Potency was “inactive”.
In the case of `CC1C(=O)C(C)C(c2ccc(O)cc2)NC1c1ccc(O)cc1` (centres undefined), the Potency is reported as 6.57 µM (active).
For `CCc1c(C)nc2c(OC)cccc2c1Cl`, the Potency was “inactive”.
In the case of `COc1ccc(C(=O)NC(=S)Nc2ccc(N3CCCC3)cc2)cc1OC`, the Potency is reported as “inactive”.
For `Cc1ccc2[nH]c(=O)c(CC(=O)O)c(-c3ccccc3)c2c1`, the Potency was “inactive”.
For `Cc1c(-c2nn(C)c(=O)c3ccccc23)oc2ccc(F)cc2c1=O`, the Potency was 2.62 µM (active).
In the case of `Cc1ccc(-c2nn(-c3ccc(F)cc3)cc2C(=O)NCC(c2cccs2)N2CCOCC2)cc1` (centres undefined), the Potency is reported as 10.4 µM (active).
With `COc1ccc(NC(=O)CCCC(=O)c2ccccc2)cc1` the Potency was “inactive”.
In the case of `CSc1ccccc1C(=O)OCC(=O)N1CCN(C(C)=O)CC1`, the Potency is reported as “inactive”.
In the case of `COc1ccc2cc(S(=O)(=O)Nc3ccccn3)ccc2c1`, the Potency is reported as “inactive”.
With `COC(=O)c1c(NC(=O)C2CC(C)=C(C)CC2C(=O)O)sc2c1CCCCC2` (centres undefined) the Potency was “inactive”.
In the case of `COc1ccc(C2/C(=C(/O)c3ccccc3)C(=O)C(=O)N2C)c(OC)c1` (centres undefined), the Potency is reported as “inactive”.
In the case of `COc1ccc(N2CCN(C(=O)CCNC(=O)c3ccc(Br)cc3)CC2)cc1`, the Potency is reported as “inactive”.
With `COc1ccc(C(=O)COC(=O)CNC(=O)c2cccs2)cc1Br` the Potency was “inactive”.
With `CC(C)CCN1CCC(C)(NC(=O)c2ccccc2)C1=O` (centres undefined) the Potency was “inactive”.
With `CC1(C)CC(=O)c2ccc(O)cc2O1` the Potency was “inactive”.
With `CCCCn1c(CN2CCN(CCO)CC2)nc2ccccc21` the Potency was “inactive”.
With `COc1ccc(C(=O)CN(C(=O)c2ccc(Cl)cc2)N2C(=O)c3ccccc3C2=O)cc1` the Potency was “inactive”.
For `COc1cc(/C=N/NC(=O)CNC(=O)c2ccncc2)ccc1OC(C)=O`, the Potency was “inactive”.
For `CC(C)Cn1c(N)c(C(=O)COC(=O)C2CCCN2C(=O)c2cccs2)c(=O)n(C)c1=O` (centres undefined), the Potency was “inactive”.
For `O=C(c1ccccc1)N1N=C(c2ccccc2O)CC1c1ccc(Br)cc1` (centres undefined), the Potency was 3.7 µM (active).
In the case of `O=[N+]([O-])c1cc(C(F)(F)F)ccc1NCCc1ccncc1`, the Potency is reported as “inactive”.
For `COc1ccc(CSc2nnnn2-c2ccc(C(=O)O)cc2)cc1`, the Potency was “inactive”.
For `COc1ccc(-n2cc(CNC3CCOCC3)c(-c3cccc(F)c3)n2)cc1`, the Potency was 11.7 µM (active).
In the case of `COc1ccc(-c2[nH]ncc2CN(C)Cc2cccnc2)c(F)c1`, the Potency is reported as “inactive”.
In the case of `Cc1ccc(N2C(=O)C(Cc3ccccc3)NC2=S)cc1` (centres undefined), the Potency is reported as “inactive”.
For `CN1/C(=c2/s/c(=C3/C(=O)N(c4ccccc4)NC3=Nc3ccccc3)n(C)c2=O)C(C)(C)c2ccccc21`, the Potency was 13.1 µM (active).
With `Cc1coc2c(O)cc3c(c12)OC1(N2CCCCC2)C(=O)NCCCC31` (centres undefined) the Potency was 11.7 µM (active).
In the case of `COc1ccc(Cl)cc1NC(=O)CCN1CCOCC1`, the Potency is reported as “inactive”.
With `COc1cccc(NC(=O)CSc2nnc(Cc3ccc(OC)c(OC)c3)o2)c1` the Potency was “inactive”.
With `CC(=O)Nc1ccc(/C=N/NC(=O)c2cccs2)cc1` the Potency was “inactive”.
For `CCn1cc(C(=O)N[C@@H](C)C(=O)NCCO)c(=O)c2cc3c(cc21)OCO3`, the Potency was “inactive”.
In the case of `O=C(Cn1nc(CNc2ccc(Cl)cc2)[n+]2c1CCCCC2)c1ccc(Cl)cc1`, the Potency is reported as 1.04 µM (active).
In the case of `Cc1cccc(-c2nnc(SCC(=O)O)n2Cc2ccccc2)c1`, the Potency is reported as “inactive”.
For `COc1ccccc1CNC(=O)c1ccc(N(C)S(=O)(=O)c2ccc(C)cc2)cc1`, the Potency was “inactive”.
In the case of `COc1ccc(C)cc1NC(=O)CSc1ccc(Cl)cc1`, the Potency is reported as “inactive”.
For `Cc1ccc(S(=O)(=O)N(C)C)cc1NC(=O)CN1c2cccc3cccc(c23)S1(=O)=O`, the Potency was 13.1 µM (active).
In the case of `C=CCOc1cccc(CNn2cn[nH]c2=S)c1`, the Potency is reported as “inactive”.
For `CC(C)(C)OC(=O)N1CCC(C(=O)NNC(=O)c2ccc(Cl)cc2Cl)CC1`, the Potency was “inactive”.
With `Cc1cc(NC(=O)COC(=O)c2ccc(F)c(S(=O)(=O)N3CCOCC3)c2)no1` the Potency was “inactive”.
With `CC(=O)c1ccc(-n2nnnc2SCC(=O)N2CCN(C(=O)c3ccco3)CC2)cc1` the Potency was “inactive”.
In the case of `COc1ccc(C)cc1N(CC(=O)N1CCCC1)S(=O)(=O)c1ccccc1`, the Potency is reported as “inactive”.
For `COc1ccc(Cl)cc1C(=O)NCc1cn(C)nc1C`, the Potency was “inactive”.
For `CCCc1nn(C)c2c(=O)[nH]c(-c3cc(S(N)(=O)=O)ccc3OCC)nc12`, the Potency was “inactive”.
In the case of `CCOc1ccc(CCNC(=O)COC(=O)c2ccc(F)c(S(=O)(=O)N3CCOCC3)c2)cc1OCC`, the Potency is reported as 14.7 µM (active).
In the case of `CC1CC(=S)Nc2ccccc2N1Cc1ccccc1` (centres undefined), the Potency is reported as 10.4 µM (active).
With `Cc1cccc(NC(=O)Nc2nnc(-c3ccccc3)o2)c1` the Potency was “inactive”.
With `O=C(Nc1ccc(N2CCN(C(=O)c3ccccc3)CC2)c(Cl)c1)c1ncn[nH]1` the Potency was 11.7 µM (active).
With `CC1CCCC(C)N1C(=O)COC(=O)COc1ccccc1C#N` (centres undefined) the Potency was “inactive”.
For `COc1ccc(S(=O)(=O)N2CCN(C(=S)NCC3CCCO3)CC2)cc1OC` (centres undefined), the Potency was 1.85 µM (active).
With `C[n+]1ccc(C(=O)NCc2ccccc2)cc1` the Potency was “inactive”.
For `NC(=O)c1cc2ccccc2o/c1=N/NC(=O)c1cccc(F)c1`, the Potency was “inactive”.
For `Cc1cccc(-c2nc(CS(=O)CC(=O)NC(C)CCc3ccccc3)c(C)o2)c1` (centres undefined), the Potency was “inactive”.
For `CCn1c(SCC(=O)NC2CC2)nnc1-c1ccncc1`, the Potency was “inactive”.
For `O=C(NCCc1ccc(F)cc1)c1ccc2nccnc2c1`, the Potency was “inactive”.
With `CN(CCc1cnn(C)c1)Cc1cn(C)nc1-c1ccccc1F` the Potency was “inactive”.
With `CN(CCc1ccccn1)C(=O)c1ccc(OC2CCN(Cc3ccccn3)CC2)cc1` the Potency was “inactive”.
For `CN1CCN(c2nc(Nc3ccc(O)cc3)nc3ccccc23)CC1`, the Potency was 2.94 µM (active).
For `O=C(c1cc2cc(F)ccc2[nH]1)N1CCN(c2ccc(F)cc2)CC1`, the Potency was “inactive”.
In the case of `C/C(=N\NC(=O)Cc1ccc(Cl)cc1)c1ccccn1`, the Potency is reported as 1.47 µM (active).
For `COc1ccccc1N1CCN(S(=O)(=O)c2ccc(Cl)cc2)CC1`, the activity change, negative = inhibition was 1.21% [at 0.00184 µM] (inactive).
In the case of `O=C(Nc1ccccc1N1CCOCC1)c1ccncc1`, the Potency is reported as “inactive”.
For `Cn1nc(C(F)(F)F)c2cc(NC(=O)OCC(C)(C)C)sc21`, the Potency was 2.33 µM (active).
With `Cc1ccc(S(=O)(=O)N2CCCCC2)cc1C(=O)N1CCN(CCO)CC1` the Potency was “inactive”.
For `CCCCN(CC)C(=O)c1ccc2c(c1)OCO2`, the Potency was “inactive”.
With `Cc1cccn2c(=O)c3cc(C(=O)NC4CCCCC4)sc3nc12` the Potency was “inactive”.
In the case of `CCCc1nc2ccccc2c(C(=O)OCc2nnc(-c3cc(OC)c(OC)c(OC)c3)o2)c1CC`, the Potency is reported as 4.65 µM (active).
In the case of `O=C(COC(=O)/C=C/c1cccs1)NC1CCCCC1`, the Potency is reported as “inactive”.
With `O=C(O)CCC(=O)Nc1ccc(OCC2CCCO2)cc1` (centres undefined) the Potency was “inactive”.
For `Oc1cc2c(cc1CN1CCN(c3ccccc3)CC1)OCO2`, the Potency was “inactive”.
In the case of `Cn1cccc1-c1nc2ccccc2n1C`, the Potency is reported as “inactive”.
In the case of `COc1ccc(N2CCN(C(=O)c3ccc(N4CCCCS4(=O)=O)cc3)CC2)cc1`, the Potency is reported as “inactive”.
For `C/C=N/N(c1ccccc1)c1ccccc1`, the Potency was 10.4 µM (active).
In the case of `CC(C)=CCN1CCN(CCCc2ccccc2)CC1CCO` (centres undefined), the Potency is reported as “inactive”.
In the case of `Cc1cccc(C(C)C)c1NC(=O)COC(=O)C1CC(=O)N(Cc2ccccc2)C1` (centres undefined), the Potency is reported as “inactive”.
With `CCOc1ccccc1/C=N/Nc1nc2ccccc2o1` the Potency was “inactive”.
For `COc1cc(CNCc2ccc(OC)c3ccccc23)cc(OC)c1OC`, the Potency was “inactive”.
For `COCCn1c(SCC(=O)N2CCCCCC2)nc2c(c1=O)SCC2`, the Potency was “inactive”.
With `Cc1cccc(N2C(=O)c3ccc(C(=O)Nc4cccc(C(=O)O)c4)cc3C2=O)c1` the Potency was “inactive”.
For `COc1ccc(CN2CCC(n3nccc3NC(=O)CCCc3ccccc3)CC2)cc1C`, the Potency was “inactive”.
